# Results from PubChem BioAssay (EPA / NIEHS).
# Values joined by “and” are separate entries in the source; they are usually repeats but may differ in a detail not shown here. Identical values can stand only once. Active and inactive are the calls of the source. The calls were made as follows: active = hit-call score of the fitted dose curve at least 0.9, where 1 is the maximum; inactive = score below 0.9.
# Read-out: Vascular cell adhesion molecule 1 (VCAM1), VCAM1 (gene 7412)
# Experiment: BSK_hDFCGF_VCAM1: BioMAP Diversity Plus: hDFCGF Assay for Vascular cell adhesion molecule 1 (VCAM1) Biomarker Activity (AID 2283065);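 as to AC50: VCAM-1 protein level quantified by ELISA after 24 h chemical exposure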
# Details: primary human foreskin fibroblasts; actives raise or lower the signal
# Procedure, shortened: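 Human foreskin fibroblast primary cells dosed with chemical, VCAM-1 measured by ELISA at 24 h. Bidirectional curve fitting relative to DMSO as negative control/baseline.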
Compound,outcome,AC50
NC(=O)N(O)[C@@H]1COc2cc(OCc3ccccc3)ccc21,inactive,
c1ccc(C(O[C@@H]2CCCN(CCc3ccc4c(c3)OCO4)C2)c2ccccc2)cc1,,8.8 µM (active)
CCCOc1ccc(S(=O)(=O)N2CCN(CC)CC2)cc1-c1nc2c(CC)n(Cc3ccccn3)nc2c(=O)[nH]1,inactive,
CCCCOC(=O)c1ccccc1,inactive,
COS(C)(=O)=O,inactive,
NNC(=O)c1ccncc1,inactive,
CCCCC(CC)C(=O)OCCOCCOCCOC(=O)C(CC)CCCC (stereo not drawn),inactive,
O=S(=O)(O)c1ccc(N=Nc2c(O)ccc3cc(S(=O)(=O)O)ccc23)cc1,inactive,
Cn1c(=O)c2[nH]cnc2n(C)c1=O,inactive,
CCN(CC)C(=S)SSC(=S)N(CC)CC,,1.56 µM (active)
OC[C@H]1O[C@@H]2O[C@H]3[C@H](O)[C@@H](O)[C@@H](O[C@H]4[C@H](O)[C@@H](O)[C@@H](O[C@H]5[C@H](O)[C@@H](O)[C@@H](O[C@H]6[C@H](O)[C@@H](O)[C@@H](O[C@H]7[C@H](O)[C@@H](O)[C@@H](O[C@H]1[C@H](O)[C@H]2O)O[C@@H]7CO)O[C@@H]6CO)O[C@@H]5CO)O[C@@H]4CO)O[C@@H]3CO,inactive,
OC(CCl)CCl,inactive,
C=CCc1cc(S(=O)(=O)c2ccc(O)c(CC=C)c2)ccc1O,,15 µM (active)
c1ccc2c(c1)-c1cccc3c1c-2cc1ccccc13,inactive,
CCCC(CCC)C(=O)O,inactive,
CC1(C)C(=O)N(Cl)C(=O)N1Cl,inactive,
Cc1ccc(S(=O)(=O)NC(=O)NN2CCCCCC2)cc1,inactive,
COc1cc2c(c(OC)c1OC)-c1ccc(OC)c(=O)cc1[C@@H](NC(C)=O)CC2,,2.32 µM (active)
Cc1cccc(O)c1C,inactive,
C[C@@H](Oc1ccc(CNC(=O)c2cccnc2Oc2ccc3c(c2)OCO3)c(F)c1)C(=O)O,inactive,
CCCCCCCCN(C)C,inactive,
NCC(F)(F)C(F)(F)C(F)(F)C(F)(F)F,inactive,
NC(=O)NN=Cc1ccc([N+](=O)[O-])o1,inactive,
Cc1ncc([C@@H](CCCCCCc2ccc3c(n2)NCCC3)CC(=O)O)cn1,inactive,
Cn1cc[nH]c1=S,inactive,
OC(O)(C(F)C(O)(O)C(F)(F)F)C(F)(F)F,,1.12 µM (active) and 13 µM (active)
CCCCCCCCCCCCCCCCOS(=O)(=O)O,,5.95 µM (active)
c1ccc2ncccc2c1,inactive,
